According to PMC5540273 (PLoS ONE, 2017):
“And” between values parts separate entries of the source, which are not always exact repeats. Equal values may be shown once.

Test system: T1, ERK3
T1 construct: gene MAPK6
Conditions: concentration: 1 μM, replicates: in singlicate; 1 µM; n = 1
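Note: KINOMEscan kinase panel screen.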

SMILES	%Inh
NCCNS(=O)(=O)c1ccc(-c2ccnc3[nH]ccc23)cc1 [GSK977617]	12% and 17%
CC(C)(CN)c1nc(-c2ccc(Cl)c(O)c2)c(-c2ccncc2)[nH]1.O=C(O)C(F)(F)F [SB-477794]	20% and 0%
Cl.Cl.Cl.Fc1ccc(-c2ncn(C3CCNCC3)c2-c2ccnc(Nc3ccccc3)n2)cc1 [SB-238039]	0% and 18%

Same assay, conditions: concentration: 1 μM, replicates: in singlicate; n = 1

SMILES	%Inh [%]
N#Cc1c(N2CCOCC2)sc(-c2ccn[nH]2)c1-c1ccc(Cl)cc1	0
c1ccc(-c2cc(-c3c[nH]nc3-c3ccccn3)ccn2)cc1 [GW576604]	0
O=C(NCCCN1CCOCC1)c1cccc(Nc2nccc(Nc3ccc(Oc4ccccc4)cc3)n2)c1 [GW663929]	0
CCCCCc1nc2c(N)ncnc2n1CCCCC [SKF-97255]	0
Cc1c(Cn2c(C)nn3c(=O)cc(N4CCOC(C)C4)nc23)cccc1C(F)(F)F (centres unmarked) [GSK2344444]	0
O=C(NCCNc1ccnc(Nc2ccc(F)cc2)n1)c1cc2ccccc2s1 [GSK1379874]	0
CC(C)Oc1ccc2c(-c3ccnc(Nc4ccc(N5CCN(C)CC5)cc4)n3)cnn2n1 [GW696155]	92.1
COc1cc2c(cc1OCCN1CCN(C)CC1)ncc1c3ccc(C#N)cc3[nH]c21	0
CC(=O)Nc1ccc(COc2ccc(Nc3ccnc4cc(-c5ccccn5)ccc34)cc2)cc1.Cl [GW440148]	6
CC(C)(C)n1cnc2c(N)ncnc21 [SKF-97359]	10
CN(C1=C(c2ccccc2)C(=O)NC1=O)c1ccccc1 [SB-334860]	1
Cl.Nc1ncnc2occ(-c3ccc(NC(=O)Nc4cc(C(F)(F)F)ccc4F)cc3)c12 [SB-707548]	0
NS(=O)(=O)c1cccc(-c2ccc3nccc(-c4cccc(S(N)(=O)=O)c4)c3c2)c1 [GW867253]	0
NS(=O)(=O)c1cccc(-c2ccc3ncc(N4CCOCC4)nc3c2)c1 [GSK1535721]	0
COc1ccc(CNC(=O)NC2CCN(c3ccnc(Nc4ccc(OC)cc4)n3)C2)cc1 (centres unmarked) [GSK1379727]	0
Cc1nnc(-c2ccc(C)c(-c3ccc(C(=O)Nc4ccc(NS(C)(=O)=O)cc4)cc3)c2)o1 [GW702865]	0

SMILES	%Inh [%]
Cc1nnc(-c2ccc3occ(-c4ccc(C(C)O)cc4)c3c2)o1 (centres unmarked)	15
[2H]C([2H])(c1cccc(C(F)(F)F)c1C)n1ccn2c(=O)nc(N3CCOCC3)cc12 [GSK2336394]	0
NCC(NC(=O)c1cc(-c2cn[nH]c2)c(-c2ccnc3[nH]ccc23)s1)c1ccccc1.O=C(O)C(F)(F)F.O=C(O)C(F)(F)F (centres unmarked) [GSK1325775]	20
O=C(NCCNc1ccnc(Nc2ccc(F)cc2)n1)Nc1ccccc1F [GSK1379880]	0
COc1ccc(S(=O)(=O)NC2CCN(c3cc(C)nc(Nc4cccc(C#N)c4)n3)CC2)cc1.O=C(O)C(F)(F)F [GSK1653539]	13
O=C1NC(=O)C(N2CCc3ccccc32)=C1c1cccc(Cl)c1 [SB-408010]	0
O=c1cc(N2CCOCC2)nc2n(Cc3cccc(Cl)c3Cl)c(C3CC3)nn12 [GSK2358994]	0
O=c1cc(N2CCOCC2)nc2n(Cc3cccc(F)c3)ccn12 [GSK2297430]	14
CSc1ccc(-c2cc3ncnc(SCC(=O)O)c3s2)cc1	0
O=C(c1ccc(-c2cc(-c3c[nH]nc3-c3ccccn3)ccn2)cc1)N1CCOCC1 [GW812171]	0
COc1ccc(Nc2nccc(N3CCC(NC(=O)Nc4cc(C)ccc4C)C3)n2)cc1 (centres unmarked) [GSK1379741]	0
Fc1ccc(-c2nn3c(OCC(F)(F)F)cccc3c2-c2ccncc2)cc1 [GW514784]	6
N#Cc1ccc(-c2cc(-c3c[nH]nc3-c3ccccn3)ccn2)cc1 [GW693028]	0
COc1cc2ncn(-c3cc(OCc4sccc4Cl)c(C(N)=O)s3)c2cc1OC [GSK448459]	8
NS(=O)(=O)CCc1cccc(Nc2nccc(-c3c(-c4cccc(NC(=O)c5c(F)cccc5F)c4)nn4ccccc34)n2)c1 [GSK336735]	0
O=C(Nc1n[nH]c2cc(-c3cccc(F)c3)ccc12)C1CC1 [SB-735464]	0
